TDP-43 yeast inh = rescues yeast growth from TDP-43 toxicity; TDP-43 expressing yeast growth rescue, BacTiter-Glo, 24 h; Potency, µM (doses to about 46.1 µM), for the others: top-dose growth rescue (activation), actives largely listed as activators; 410,000 compounds, 1.8% hits; further: % of control where 0% means no effect; nearly all actives have a fitted effect of over 50% in size
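Yeast cells expressing TDP-43 under galactose induction are exposed to compounds for 24 hr at 30 deg C. BacTiter-Glo luminescence measures growth, so protective compounds score as activators.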
MmCpn inh = inhibitors of Methanococcus maripaludis chaperonin TRiC (MmCpn); purified Mm-Cpn ATPase, ADP Transcreener TR-FRET; Potency, µM (top dose mostly 76.9 µM), without a hit: at the top dose activity, negative = inhibition, usual class: inhibitors; 330,000 compounds, 0.031% hits; further: on the % scale 0 is the no-effect control and ±100 the full control effect; nearly all actives have a fitted effect of over 80% in size
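Inhibition of chaperonin ATP hydrolysis is measured as reduced ADP production, detected by competitive TR-FRET in which signal falls with ADP. Final enzyme 25 nM and ATP 10 uM, reacted 30 min at 37°C.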
Abeta rescue = compounds reversing amyloid beta toxicity in yeast; yeast expressing A-beta42, growth rescue, OD600, 48 h; response scale: 0% DMSO, 100% iron-clioquinol control; Potency, µM (highest dose often 46.1 µM), actives largely listed as activators; 410,000 compounds, 0.063% hits; AID 1347071; further: nearly all actives have a fitted effect of over 55% in size
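Yeast A-beta toxicity model in growth medium with pinned compounds, 48 h at 30 C; growth read as absorbance at 600 nm. Normalized to FeCl3/clioquinol equimolar mix (positive) and DMSO (negative).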
aSyn rescue = inhibitors of alpha-synuclein toxicity in yeast; Yeast expressing alpha-synuclein, growth rescue, BacTiter-Glo, 24 h; Potency, µM (titrated, usually from 46.1 µM), without a hit: top-dose growth rescue (activation), usual class: activators; 370,000 compounds, 0.14% hits; AID 652106; further: % of control where 0% means no effect; nearly all actives have a fitted effect of over 65% in size
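Screening used galactose-induced yeast with toxic alpha-synuclein levels, exposed to compound for 24 hr at 30 deg C. Cell growth, read with BacTiter-Glo luminescence, gave the measured signal.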
ClpP mod = qHTS Assay for Activators of ClpP; ATP-dependent Clp protease proteolytic subunit (Bacillus subtilis (strain 168)), P80244; purified B. subtilis ClpP, FRET peptide cleavage, 20 min; Potency, µM (top dose mostly 57.5 µM), for the others: top-dose activity change, negative = active; 340,000 compounds, 1.9% hits; active means well fitted falling curve with a large enough effect; inconclusive means small, poorly fitted or top-dose-only effect; inactive means no such curve, though single readings can be large or run the other way; further: the source files actives as falling curves though it sought activators and does not explain the sign; nearly all actives have a fitted effect of over 65% in size
Target sequence (P80244 whole entry, looked up): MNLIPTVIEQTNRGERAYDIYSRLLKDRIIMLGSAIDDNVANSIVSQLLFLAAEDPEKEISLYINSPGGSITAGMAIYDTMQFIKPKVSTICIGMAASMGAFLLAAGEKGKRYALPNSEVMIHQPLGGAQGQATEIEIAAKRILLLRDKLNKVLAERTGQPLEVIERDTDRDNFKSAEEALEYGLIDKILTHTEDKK
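ClpP 10 microg/mL final, pH 8 Tris/KCl buffer with BSA, glycerol, Tween-20; compound pinned in; FRET-FV substrate; RT 20 min; Ex320/Em430; ΔFRET vs ADEP 5.8 microM, DMSO, no enzyme.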
FUS yeast rescue = suppressors of FUS proteinopathy in yeast; Potency, µM (highest dose often 76.6 µM), most hits filed as activators; AID 1347120; S. cerevisiae FUS-expressing, growth rescue, OD600, 24 h; 390,000 compounds, 0.24% hits;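 further: plate controls were DMSO vehicle for no effect and reference control for full effect; nearly all actives have a fitted effect of over 55% in size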
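Read-out: OD at 600 nm after 24hr at 30C, reporting rescue of FUS-induced yeast toxicity. Cells at OD 0.005 in galactose (2%) minimal medium; compounds tested in a dilution series; CP55940 titration from 92uM final as control.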
Numbers without * were called inactive; i = inactive; ? = inconclusive; . = no result given; [ ] = remark or other dose. An excerpt weighted towards active compounds, which were near 3.6% of everything screened. Unless noted, the call rests on the fitted dose curve; in most records, active means well fitted curve in the direction sought with a large enough effect; inconclusive means small, poorly fitted or top-dose-only effect, or another doubt; inactive means no such curve, though single readings can be large; an effect the other way counts as inactive or inconclusive. Potency means the concentration at half of the fitted maximal effect.

SMILES	TDP-43 yeast inh	MmCpn inh	Abeta rescue	aSyn rescue	ClpP mod	FUS yeast rescue
CNC(=O)Oc1cccc(-c2cn3cc(OC(=O)NC)ccc3n2)c1	25%	-6%	i	-22%	14µM*	.
N#CSCC(=O)N1c2ccccc2CCc2ccccc21	18µM*	1%	?	0%	1%	.
O=C1N(c2ccc(Cl)cc2)C(c2cccnc2)N2CCCN12 (stereo not given)	35µM*	-1%	i	?	2%	i
CC(C)(C)C(=O)c1cn(Cc2ccccc2)c2ccccc12	13µM*	-1%	i	0%	.	i
c1cc2c(cc1[C@H]1OCC3C1CO[C@@H]3c1ccc3c(c1)OCO3)OCO2 (stereo not given in full)	11µM*	1%	i	6%	-2%	?
Cc1ccc(-c2nnc(Nc3ccc(Br)cc3)c3ccccc23)cc1S(=O)(=O)NCc1nc2ccccc2[nH]1	0%	.	i	.	?	?
NN=C1C(Cl)=C(Cl)C(Cl)=C1Cl	18µM*	.	i	4%	2%	i
Cc1ccc(-c2cc(-c3ccc(C)cc3)[n+](C)o2)cc1	17%	1%	i	1%	14µM*	.
COCCCn1c(N)c(C(=O)OC(C)COC)c2nc3ccccc3nc21 (stereo not given)	1%	-2%	i	-1%	?	i
O=C(c1ccco1)c1cn(Cc2ccccc2)c2ccccc12	22µM*	?	i	5%	-10%	i
C=C(COC(=O)CCC(=O)O)CC1CC(O)[C@]2(C)OC3CC4OC5C[C@]6(C)O[C@]7(C)CCC8OC9C[C@]%10(C)OC%11C(C)=CC(=O)OC%11CC%10OC9C[C@@H](C)C8OC7CC6O[C@]5(C)C/C=C\C4OC3CC2O1 (stereo not given in full)	14%	-1%	i	-1%	0%	7.1µM*
c1ccc(-c2nn(-c3ccccc3)[n+](-c3ccccc3)n2)cc1	22%	.	i	10%	?	.
COCCNP(=O)(c1ccccc1)c1nc2ccccc2s1 (stereo not given)	.	-4%	.	.	.	.
O=C1c2ccccc2-n2nncc2C2c3cc(Br)ccc3CCN12 (stereo not given)	35µM*	.	i	-3%	-1%	i
S=C(NCCc1ccccc1)N1Cc2cc(-c3ccccc3)ccc2-n2nncc2C1	?	.	i	14%	-2%	?
COc1ccc(OCCn2c(NC(=O)c3ccc(OC)cc3)nc3ccccc32)cc1	14%	.	i	.	33%	i
O=C1NCN(c2ccccc2)C12CCN(C(c1cccc3ccccc13)c1nnnn1Cc1ccccc1)CC2 (stereo not given)	15%	.	i	2%	-6%	?
O=C(c1cn(Cc2ccccc2)c2ccccc12)C1CC1	4%	-1%	i	9%	0%	i
C/C=C/c1ccc2c(c1)OCO2	7%	3%	i	0%	-12%	i
S=C(NCCc1ccccc1)N1Cc2cc(N3CCCCC3)ccc2-n2nncc2C1	35µM*	.	i	12%	32µM*	?
Cc1ccc(-c2cc(-c3ccc(C)cc3)[n+](-c3ccccc3)c(-c3ccc(C)cc3)c2)cc1	-64%	-7%	i	-38%	4%	i
CCCCSc1nc2c(cnn2-c2ccccc2)c(=O)n1N	16µM*	-6%	i	-29%	0%	i
CC(C)(C)OC(=O)c1c(N)n(Cc2ccco2)c2nc3ccccc3nc12	10%	-5%	i	8%	-1%	?
O=C(COc1ccccc1)c1cn(Cc2ccccc2)c2ccccc12	14%	-26%	i	15%	-4%	i
COc1ccc(-c2nc(CSCC(=O)N3CCN(c4ccc(F)cc4)CC3)c(C)o2)cc1	?	.	i	.	-6%	?
SMILES	TDP-43 yeast inh	MmCpn inh	Abeta rescue	aSyn rescue	ClpP mod	FUS yeast rescue
O=C1NCN(c2ccccc2)C12CCN(C(c1ccnc3ccccc13)c1nnnn1Cc1ccccc1)CC2 (stereo not given)	6%	.	i	0%	-5%	i
CN1C(=O)C(=Cc2ccccc2Oc2ccc(Cl)c(F)c2)C(=O)N(C)C1=O	22µM*	0%	i[9.22 µM]	5%	6%	i
CCCCn1nnnc1C(c1cccc2ccccc12)N1CCC2(CC1)C(=O)NCN2c1ccccc1 (stereo not given)	-9%	.	i	12%	-20%	10µM*
N=C1c2ccccc2CN1c1cccc([N+](=O)[O-])c1	-18%	-2%	i	-1%	0%	i
c1ccc2nc(N3CCNCC3)ccc2c1	3%	-1%	i	3%	4%	i
COC(=O)C1=C(c2cccc(OCc3ccccc3)c2)C[C@@H]2CC[C@H]1N2C(=O)NCc1ccc2[nH]ccc2c1	-1%	-1%	i	-5%	-2%	8.9µM*
O=C1NCN(c2ccccc2)C12CCN(C(c1ccccc1OC(F)(F)F)c1nnnn1Cc1ccccc1)CC2 (stereo not given)	0%	.	i	1%	-1%	10µM*
Cc1ccccc1-c1ccc2c(c1)C1c3c(-c4ccccc4)nnn3-c3ccccc3C(=O)N1CC2 (stereo not given)	?	.	i	2%	-6%	?
Cc1ccc(-c2nc(CN3C(=O)CN=C(c4ccccc4)c4ccccc43)c(C)o2)cc1	5%[9.22 µM]	.	i	.	0%	i
COC(=O)c1sc(NC(=O)/C=C/c2ccc(OC)c(OC)c2)c(C(=O)OC)c1C	?	.	i	.	-11%	i
O=C1C(=O)C(Cl)=C(Cl)C(Cl)=C1Cl	4%	.	i	?	-2%	i
CCCCOc1ccc(C(=O)NCCc2csc(-c3ccc(OC)cc3)n2)cc1	-18%	.	i	.	22µM*	i
Cc1oc(-c2ccccc2Cl)nc1CN1C(=O)CN=C(c2ccccc2)c2ccccc21	35µM*	0%	i	-31%	0%	i
CC(C)C(=O)Nc1ccc([N+](=O)[O-])c(C(F)(F)F)c1	24%	1%	i	0%	2%	i
Nc1ccccc1C(=O)OCC(=O)N1CCc2ccccc21	0%	1%	i	-1%	0%	i
S=C(NCCc1ccccc1)N1Cc2ccccc2-n2nncc2C1	22µM*	.	i	0%	0%	i
CNC(=O)Oc1ccc2c(c1)C(=O)c1ccccc1CO2	28%	2%	i	3%	-1%	i
